Laboratory results reported in PubChem BioAssay (Tox21).
Values joined by “and” are separate entries in the source; they are usually repeats but may differ in a detail not shown here. Equal values may be shown once. Records with an inconclusive call do not appear. More than one record can exist for a structure, and the calls need not agree. Active and inactive are the calls of the source. Unless noted, calls come from the whole dose curve.

Legend:
[1] = Nuclear factor erythroid 2-related factor 2/antioxidant responsive element (Nrf2/ARE) small molecule agonists: qHTS cell viability counter screen in human keratinocytes (AID 1919968; active = well fitted curve in the direction sought with a large enough effect in the repeat runs; an effect the other way counts as inactive or inconclusive; note: nearly all actives have a fitted effect of over 55% in size; note: potency is the fitted concentration of half-maximal effect)
In short: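 Measured as CellTiter-Fluor fluorescence, this readout tracks cytotoxicity in the same wells as the ARE-luciferase screen. HaCaT reporter cells (1,500/well) received compounds after a 5 h pre-incubation and were exposed for 23 h.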

[2] = Nuclear factor erythroid 2-related factor 2/antioxidant responsive element (Nrf2/ARE) small molecule agonists: luciferase reporter gene qHTS assay in human keratinocytes (AID 1919969); note: nearly all actives have a fitted effect of over 35% in size; note: potency is the fitted concentration of half-maximal effect
[3] = target: Gonadotropin-releasing hormone receptor (Homo sapiens) (UniProt P30968); test: Human gonadotropin-releasing hormone receptor (GnRHR) small molecule agonists, calcium flux assay in GnRHR-HEK293 cells (AID 1920063); note: nearly all actives have a fitted effect of over 35% in size; note: potency is the fitted concentration of half-maximal effect
In short: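 Fluorescence kinetics (480 nm excitation, 540 nm emission; 3 min, 1 s steps) report calcium mobilisation in human GnRHR-HEK293 cells in agonist mode. Dye incubation: 1 h, 37 C.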

[4] = target: KiSS-1 receptor (Homo sapiens) (UniProt Q969F8); test: Human kisspeptin (KISS1R) small molecule agonists, calcium flux assay in KISS1R-HEK293 cells (AID 1920064; active = well fitted curve in the direction sought with a large enough effect in the repeat runs; an effect the other way counts as inactive or inconclusive; note: potency is the fitted concentration of half-maximal effect)
In short: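 Measures KISS1R agonism through calcium-sensitive dye fluorescence in stably transfected HEK293 cells, read for 3 min after pin-tool compound delivery; 15-point titrations in triplicate.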

[5] = p53 small molecule agonists, cell-based qHTS assay with rat liver microsomes: qHTS cell viability counter screen (AID 1963580); note: nearly all actives have a fitted effect of over 45% in size
In short: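 Viability is assessed in parallel with the p53 reporter read: HCT-116 p53RE-bla cells receive compounds plus rat microsomes and NADPH (0.5 mg/mL final apiece), incubate 16 h at 37 C, and then CellTiter-Glo luminescence is recorded.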

[6] = p53 small molecule agonists, cell-based qHTS assay: qHTS cell viability counter screen (AID 1963581); note: nearly all actives have a fitted effect of over 45% in size
In short: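 In the same plates used for the p53 bla reporter, HCT-116 cells given compounds for 16 h at 37 C received CellTiter-Glo; luminescence was recorded 30 min later at room temperature.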

[7] = target: 5-hydroxytryptamine receptor 2A (Homo sapiens) (UniProt P28223); test: 5-hydroxytryptamine receptor 2A (HTR2A) small molecule antagonists, cell-based qHTS assay (AID 1963586); note: nearly all actives have a fitted effect of over 45% in size; note: potency is the fitted concentration of half-maximal effect
In short: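 Antagonist-mode intracellular calcium assay: DOI (4 nM) added after 5 min compound pre-incubation at room temperature to dye-loaded HTR2A-CHO cells. Fluorescence followed for 3 min, sampled every second.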

[8] = target: 5-hydroxytryptamine receptor 2A (Homo sapiens) (UniProt P28223); test: 5-hydroxytryptamine receptor 2A (HTR2A) small molecule agonists, cell-based qHTS assay (AID 1963587); note: nearly all actives have a fitted effect of over 30% in size; note: potency is the fitted concentration of half-maximal effect
In short: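 CHO cells stably expressing human HTR2A, plated 18 h, loaded with calcium dye 1 h at 37 C. Agonist mode: compounds added and intracellular calcium fluorescence recorded kinetically for 2 min at 1 sec intervals.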

[9] = target: Muscarinic acetylcholine receptor M1 (Homo sapiens) (UniProt P11229); test: Cholinergic receptor muscarinic 1 (CHRM1) small molecule antagonists, cell-based qHTS assay (AID 1963588); note: nearly all actives have a fitted effect of over 40% in size
In short: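 CHRM1-CHO calcium-flux assay, antagonist mode. Cells were seeded 18 h, dye-loaded 1 h at 37 C and given compound for 5 min at RT, then acetylcholine was added at 50nM. FDSS fluorescence was read 3 min; 15 concentrations, three runs.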

[10] = target: Muscarinic acetylcholine receptor M1 (Homo sapiens) (UniProt P11229); test: Cholinergic receptor muscarinic 1 (CHRM1) small molecule agonists, cell-based qHTS assay (AID 1963589); note: nearly all actives have a fitted effect of over 35% in size; note: potency is the fitted concentration of half-maximal effect
In short: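 Each compound was tested at 15 concentrations across three independent runs on dye-loaded CHO cells stably expressing human CHRM1, reading intracellular calcium fluorescence kinetically at 1 sec intervals.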

[11] = cAMP Responsive Elements (CRE) small molecule agonists, cell-based qHTS assay (AID 1963590)
In short: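 Cell line: CRE-bla HEK 293T; medium DMEM/10% dialyzed FBS/0.1 mM NEAA/1 mM pyruvate/25 mM HEPES; 3 h compound exposure; beta-lactamase FRET readout after 2 h substrate loading at RT.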

[12] = cAMP Responsive Elements (CRE) small molecule antagonists, cell-based qHTS assay (AID 1963591; active = well fitted inhibition curve with a large enough effect in the signal ratio in the repeat runs, not every such curve was filed as active; the % refers to the signal ratio)
In short: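 Inhibition of NKH477-driven (0.25 uM final) CRE-beta-lactamase signal in HEK293T cells, 3 h compound exposure at 37 °C, detected by FRET substrate fluorescence.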

[13] = target: Beta-2 adrenergic receptor (Homo sapiens) (UniProt P07550); test: Adrenergic beta2 receptor (ADRB2) small molecule antagonists, cell-based qHTS assay (AID 1963592); note: series mostly up to about 92 µM; nearly all actives have a fitted effect of over 50% in size
In short: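 Cells (CHO, stable ADRB2 overexpression) incubated 18-20hr at 37C; compounds added from DMSO; agonist mix (1nM isoproterenol, 100uM IBMX, 25uM Ro-20-1724) added; 0.5hr RT; d2-cAMP and anti-cAMP-cryptate added; 1hr RT; 665/615 nm read.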

[14] = target: Beta-2 adrenergic receptor (Homo sapiens) (UniProt P07550); test: Adrenergic beta2 receptor (ADRB2) small molecule agonists, cell-based qHTS assay (AID 1963593);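 note: CHO cells stably overexpressing human ADRB2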
In short: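 CHO cells stably over-expressing ADRB2 were plated overnight at 37C, then dosed with compounds plus a stimulation mix containing 100uM IBMX and 25uM Ro-20-1724 for 0.5hr at room temperature. cAMP was measured by HTRF competition, 1hr.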

[15] = target: D(2) dopamine receptor (Homo sapiens) (UniProt P14416); test: Dopamine D2 receptor (DRD2) small molecule agonists, cell-based qHTS assay (AID 1963594); note: nearly all actives have a fitted effect of over 35% in size
In short: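 HEK293 cells stably expressing human DRD2, pre-treated with PDE inhibitor Ro20-1724 (0.1 mM final) and compound 10 min at room temperature, then stimulated with NKH477 (200nM […]) for 30 min. cAMP read by HTRF (665/620 nm).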

[16] = target: D(2) dopamine receptor (Homo sapiens) (UniProt P14416); test: Dopamine D2 receptor (DRD2) small molecule antagonists, cell-based qHTS assay (AID 1963595; active = well fitted inhibition curve with a large enough effect in the signal ratio in the repeat runs, with a control signal flat; the % refers to the signal ratio)
In short: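 Antagonism was scored as restored cAMP in HEK293-DRD2 cells. These cells were stimulated with 200 nM NKH477 and 12 nM quinpirole for 30 min at room temperature, in the presence of 0.1 mM Ro20-1724.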

[17] = p53 small molecule agonists, cell-based qHTS assay with human liver microsomes (AID 1963577);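 note: p53 response element beta-lactamase reporter cells with liver microsomes plus NADPH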
In short: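 Steps: plate p53RE-bla cells, incubate 5 h at 37 C; add compound in DMSO; add microsomes (0.5 mg/mL final) and NADPH (0.5 mg/mL final); incubate 16 h at 37 C; add LiveBLAzer, 2 h RT; read fluorescence.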

[18] = p53 small molecule agonists, cell-based qHTS assay with rat liver microsomes (AID 1963578)
In short: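 Metabolic activation is supplied by rat liver microsomes with NADPH (each 0.5 mg/mL final). p53RE-bla cells incubate with compound 16 h at 37 C; reporter activity is measured by LiveBLAzer fluorescence.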

[19] = p53 small molecule agonists, cell-based qHTS assay with human liver microsomes: qHTS cell viability counter screen (AID 1963579); note: nearly all actives have a fitted effect of over 45% in size
In short: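 After the 460/530 nm beta-lactamase read, CellTiter-Glo was added to the same wells and luminescence measured after 30 min at room temperature, giving viability of p53RE-bla cells treated 16 h with compounds plus microsomes and NADPH.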

[20] = p53 small molecule agonists, cell-based qHTS assay (AID 1963582; active = well fitted activation curve with a large enough effect in the signal ratio in the repeat runs, not every such curve was filed as active; the % refers to the signal ratio)
In short: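 Compounds are pin-transferred in DMSO onto p53RE-bla cells and incubated 16 h at 37 C. The B/G FRET beta-lactamase substrate is then applied for 2 h at RT and fluorescence recorded.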

Measured: Potency

Chain of D(2) dopamine receptor (Homo sapiens) (P14416 whole entry, looked up): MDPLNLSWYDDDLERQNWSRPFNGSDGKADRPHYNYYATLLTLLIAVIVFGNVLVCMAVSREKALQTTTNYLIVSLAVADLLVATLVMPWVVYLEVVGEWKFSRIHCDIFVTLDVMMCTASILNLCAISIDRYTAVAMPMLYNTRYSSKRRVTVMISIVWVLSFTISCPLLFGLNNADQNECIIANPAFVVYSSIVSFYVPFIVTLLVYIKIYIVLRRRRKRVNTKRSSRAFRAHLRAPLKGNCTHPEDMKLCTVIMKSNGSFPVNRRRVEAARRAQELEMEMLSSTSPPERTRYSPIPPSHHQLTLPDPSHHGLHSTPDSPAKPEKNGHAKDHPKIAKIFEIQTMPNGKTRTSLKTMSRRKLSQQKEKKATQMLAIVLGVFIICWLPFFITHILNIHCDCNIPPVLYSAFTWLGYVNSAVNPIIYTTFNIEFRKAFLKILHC
Chain of 5-hydroxytryptamine receptor 2A (Homo sapiens) (P28223 whole entry, looked up): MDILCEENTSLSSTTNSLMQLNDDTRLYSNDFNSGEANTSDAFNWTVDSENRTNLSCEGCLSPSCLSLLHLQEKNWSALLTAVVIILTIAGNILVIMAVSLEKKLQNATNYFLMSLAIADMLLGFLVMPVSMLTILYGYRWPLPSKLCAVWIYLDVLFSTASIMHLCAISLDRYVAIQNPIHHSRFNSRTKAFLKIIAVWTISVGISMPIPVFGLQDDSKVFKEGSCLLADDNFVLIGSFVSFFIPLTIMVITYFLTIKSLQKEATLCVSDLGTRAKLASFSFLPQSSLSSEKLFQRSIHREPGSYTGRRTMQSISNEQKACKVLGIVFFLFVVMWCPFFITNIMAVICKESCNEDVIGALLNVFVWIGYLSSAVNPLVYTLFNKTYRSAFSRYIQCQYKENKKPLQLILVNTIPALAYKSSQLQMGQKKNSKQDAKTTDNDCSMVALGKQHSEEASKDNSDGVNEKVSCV
Chain of KiSS-1 receptor (Homo sapiens) (Q969F8 whole entry, looked up): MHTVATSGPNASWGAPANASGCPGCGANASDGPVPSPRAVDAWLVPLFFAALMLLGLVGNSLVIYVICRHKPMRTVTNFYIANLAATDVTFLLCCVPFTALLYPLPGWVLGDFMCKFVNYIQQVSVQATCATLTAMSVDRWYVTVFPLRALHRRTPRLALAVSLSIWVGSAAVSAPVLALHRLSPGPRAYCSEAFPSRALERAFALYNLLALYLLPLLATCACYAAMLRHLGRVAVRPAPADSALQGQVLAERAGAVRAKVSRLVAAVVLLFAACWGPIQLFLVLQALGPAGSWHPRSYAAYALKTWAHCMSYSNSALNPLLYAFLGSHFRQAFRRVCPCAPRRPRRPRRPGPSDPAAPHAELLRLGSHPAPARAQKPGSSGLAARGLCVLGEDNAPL
Chain of Gonadotropin-releasing hormone receptor (Homo sapiens) (P30968 whole entry, looked up): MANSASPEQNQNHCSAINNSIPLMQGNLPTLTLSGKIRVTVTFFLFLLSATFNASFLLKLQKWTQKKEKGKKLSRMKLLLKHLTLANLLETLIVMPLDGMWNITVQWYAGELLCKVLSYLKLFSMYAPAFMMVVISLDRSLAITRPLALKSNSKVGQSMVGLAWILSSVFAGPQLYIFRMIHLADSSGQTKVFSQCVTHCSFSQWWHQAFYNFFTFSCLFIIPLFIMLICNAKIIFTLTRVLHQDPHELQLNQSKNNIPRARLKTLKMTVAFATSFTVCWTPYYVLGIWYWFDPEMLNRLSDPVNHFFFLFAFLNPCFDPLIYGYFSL
Chain of Beta-2 adrenergic receptor (Homo sapiens) (P07550 whole entry, looked up): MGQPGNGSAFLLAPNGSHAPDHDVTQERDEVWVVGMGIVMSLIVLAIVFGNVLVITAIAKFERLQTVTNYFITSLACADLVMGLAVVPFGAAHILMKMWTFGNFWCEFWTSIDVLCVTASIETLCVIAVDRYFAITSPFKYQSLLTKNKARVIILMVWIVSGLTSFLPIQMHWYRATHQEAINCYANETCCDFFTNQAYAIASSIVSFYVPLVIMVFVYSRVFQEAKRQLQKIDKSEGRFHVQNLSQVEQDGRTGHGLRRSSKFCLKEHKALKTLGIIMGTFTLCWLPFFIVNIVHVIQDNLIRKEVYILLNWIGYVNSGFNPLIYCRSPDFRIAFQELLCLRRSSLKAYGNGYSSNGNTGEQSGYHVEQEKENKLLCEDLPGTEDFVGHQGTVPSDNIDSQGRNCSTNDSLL
Chain of Muscarinic acetylcholine receptor M1 (Homo sapiens) (P11229 whole entry, looked up): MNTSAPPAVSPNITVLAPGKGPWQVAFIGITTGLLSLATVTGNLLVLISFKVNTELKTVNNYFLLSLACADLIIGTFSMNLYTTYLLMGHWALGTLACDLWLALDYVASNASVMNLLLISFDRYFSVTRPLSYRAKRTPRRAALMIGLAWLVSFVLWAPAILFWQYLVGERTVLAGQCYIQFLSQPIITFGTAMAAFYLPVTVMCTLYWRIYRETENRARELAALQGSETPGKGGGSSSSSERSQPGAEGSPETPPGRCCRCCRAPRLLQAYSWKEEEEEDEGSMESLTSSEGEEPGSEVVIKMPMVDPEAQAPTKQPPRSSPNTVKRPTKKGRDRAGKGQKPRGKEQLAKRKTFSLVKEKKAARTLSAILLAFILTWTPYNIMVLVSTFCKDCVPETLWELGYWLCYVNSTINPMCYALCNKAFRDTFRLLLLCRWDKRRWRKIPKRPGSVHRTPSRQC

CN(C)c1cccc(O)c1
43.9 µM (active) and inactive: [2]
inactive: [1] | [3] | [4] | [5] | [6] | [7] | [8] | [9] | [10] | [11] | [12] | [13] | [14] | [15] | [16]

CCOCCOCC
inactive: [1] | [2] | [3] | [17] | [18] | [19] | [5] | [6] | [20] | [7] | [8] | [9] | [10] | [11] | [12] | [13] | [14] | [16]

O=Cc1ccc(C(=O)O)cc1
inactive: [1] | [2] | [3] | [17] | [18] | [19] | [5] | [6] | [20] | [7] | [8] | [9] | [10] | [11] | [12] | [13] | [14] | [15] | [16]

OC[C@H]1O[C@@H]2O[C@H]3[C@H](O)[C@@H](O)[C@@H](O[C@H]4[C@H](O)[C@@H](O)[C@@H](O[C@H]5[C@H](O)[C@@H](O)[C@@H](O[C@H]6[C@H](O)[C@@H](O)[C@@H](O[C@H]7[C@H](O)[C@@H](O)[C@@H](O[C@H]8[C@H](O)[C@@H](O)[C@@H](O[C@H]1[C@H](O)[C@H]2O)O[C@@H]8CO)O[C@@H]7CO)O[C@@H]6CO)O[C@@H]5CO)O[C@@H]4CO)O[C@@H]3CO
inactive: [1] | [2] | [3] | [4] | [19] | [6] | [11] | [12] | [13] | [14] | [15] | [16]

S=C(NC1CCCCC1)NC1CCCCC1
active: [1] 26.8 µM and 24.3 µM | [2] 15.1 µM
inactive: [3] | [4] | [19] | [6] | [7] | [9] | [10] | [11] | [12] | [13] | [14] | [15] | [16]

CC1=CCC(=O)O1
inactive: [1] | [2] | [3] | [17] | [18] | [19] | [5] | [6] | [20] | [7] | [8] | [9] | [10] | [11] | [12] | [13] | [15] | [16]

NC(=O)N[C@@H](CCC(=O)O)C(=O)O
active: [7] 8.18 µM
inactive: [1] | [2] | [3] | [17] | [18] | [19] | [5] | [6] | [20] | [8] | [9] | [10] | [11] | [12] | [13]

O=C(O)/C=C/c1cnc[nH]1
inactive: [1] | [2] | [3] | [4] | [17] | [18] | [5] | [6] | [20] | [7] | [8] | [9] | [10] | [11] | [13] | [15] | [16]

O=C1OC2(c3cc(Br)c(O)c(Br)c3Oc3c2cc(Br)c(O)c3Br)c2c(Cl)c(Cl)c(Cl)c(Cl)c21
inactive: [2] | [19] | [5] | [6] | [7] | [9] | [11] | [13] | [14] | [15]
active: [1] 4.86 µM and 18.6 µM | [3] 39 µM and 23.6 µM | [4] 55 µM and 33.4 µM | [8] 17.4 µM and 33.4 µM | [10] 49.1 µM and 33.4 µM

CC(=O)NCCO
inactive: [1] | [2] | [3] | [4] | [17] | [19] | [5] | [6] | [20] | [7] | [8] | [9] | [10] | [11] | [12] | [13] | [14] | [15] | [16]

O=C1Nc2ccccc2C1=O
inactive: [1] | [2] | [3] | [17] | [18] | [19] | [5] | [6] | [20] | [7] | [8] | [9] | [10] | [11] | [12] | [13] | [14] | [15] | [16]

COC(=O)N[C@H](C(=O)N[C@@H](Cc1ccccc1)[C@@H](O)CN(Cc1ccc(-c2ccccn2)cc1)NC(=O)[C@@H](NC(=O)OC)C(C)(C)C)C(C)(C)C
inactive: [1] | [2] | [3] | [4] | [18] | [19] | [5] | [6] | [20] | [7] | [8] | [9] | [10] | [11] | [12] | [13] | [14] | [15] | [16]

FC(F)(F)/C(=N\OCC1OCCO1)c1ccc(Cl)cc1
inactive: [1] | [2] | [3] | [4] | [17] | [18] | [5] | [6] | [20] | [7] | [8] | [9] | [10] | [11] | [12] | [13] | [15] | [16]

CCCCCCOC(=O)CC
inactive: [1] | [2] | [3] | [17] | [18] | [19] | [5] | [6] | [20] | [7] | [8] | [9] | [10] | [11] | [12] | [13] | [14] | [15] | [16]
